Data published in PubChem BioAssay.
Active and inactive are the calls of the source.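 How the source made its calls: active means compounds killing one labelled cell type while sparing the other, by normalised counts and ratio limits, not self-fluorescent; inactive means the rest.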

Experiment: differential killing of epithelial or mesenchymal cells, primary screen, imaging, PC-3E GFP, TEM4-18 mCherry, co-culture (AID 1345086);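 further: cells exposed to compound for 72 h before imaging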;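 on red/green cell ratio (normalised): normalised mesenchymal count divided by normalised epithelial count so high means epithelial killing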
Conditions: imaging cell counts, at 1 µM, actives lie on both sides, counts scaled to control wells, 1 = unselective

| Compound | red/green cell ratio (normalised) |
| --- | --- |
| Cc1oc(=O)c2c(O)cc(O)c(C)c2c1C | 1.03 (inactive) |
| CO[C@H]1OC2COC(c3ccccc3)OC2[C@H](OCc2ccccc2)[C@@H]1OCc1ccccc1 (stereo not given in full) | 1 (inactive) |
| O=C(Nc1ccccc1)Nc1ccc(CO)cc1 | 0.81 (inactive) |
| C=C1C(=O)OC(C(=O)OC)C1CCCCCCCC(C)O (stereo not given) | 1.07 (inactive) |
| O=C(O)C(O)C(O)C(O)C(O)C(=O)O (stereo not given) | 1.01 (inactive) |
| CC(=O)OC1CC(C)OC(=O)CCC(O)CC1=O (stereo not given) | 0.98 (inactive) |
| CC(C)CCCC(C)[C@H]1CCC2C3C=CC4=CC(=O)CC[C@]4(C)C3CC[C@@]21C (stereo not given in full) | 0.99 (inactive) |
| N=c1ccn2c(n1)O[C@@H]1[C@@H](O)[C@H](CO)O[C@@H]12 | 0.99 (inactive) |
| C[C@H]1C(=O)CCC2[C@]3(C)CC[C@@]4(C)C5CC(C)(C)CC[C@]5(C)CC[C@]4(C)C3CC[C@@]21C (stereo not given in full) | 1.06 (inactive) |
| C[C@@H]1CC[C@@]2(OC1)O[C@H]1CC3C4CC[C@H]5C[C@@H](O)CC[C@]5(C)C4CC[C@]3(C)[C@H]1[C@@H]2C (stereo not given in full) | 0.88 (inactive) |
| C=C1OC(=O)[C@]2([C@H](C)C=CC(=O)[C@H]2O)[C@H]1O | 1.05 (inactive) |
| COc1c(O)cc2c(c1O)C(=O)O[C@@H](C)[C@@H]2O | 1 (inactive) |
| C[C@@]1(N)CCCCCN(c2c(F)cc3c(=O)c(C(=O)O)cn(C4CC4)c3c2Cl)C1 | 1.03 (inactive) |
| C=C[C@](C)(O)CC[C@@H]1[C@@]2(C)CCCC(C)(C)[C@@H]2CC[C@]1(C)O | 1.05 (inactive) |
| CC(C)=C1CC[C@]2(C)[C@@H](O)CC[C@H]3[C@](C)(Cc4c[nH]c5ccccc45)[C@@H](C)CC[C@]132 | 0.86 (inactive) |
| NC(=O)c1cc(F)c(F)cc1NC1CC1 | 1.15 (inactive) |
| CC(CCOc1ccc(C(=O)O)cc1)C(=O)O (stereo not given) | 1.1 (inactive) |
| COc1ccc2cc(C(C)=O)ccc2c1 | 1.13 (inactive) |
| C[C@@H]1C(=O)NC(Cc2ccccc2)C(=O)N2CCCC[C@H]2C(=O)O[C@H]([C@@H](C)CCCC[C@@H](C)O)C[C@H]1O (stereo not given in full) | 0.9 (inactive) |
| CO/N=C1/C[C@]2(C[C@@H]3C[C@@H](C/C=C(\C)C[C@@H](C)/C=C/C=C4\COC5[C@H](O)C(C)=C[C@@H](C(=O)O3)[C@]45O)O2)O[C@H](/C(C)=C/C(C)C)[C@H]1C (stereo not given in full) | 1.32 (inactive) |

| Compound | red/green cell ratio (normalised) |
| --- | --- |
| O=C(O)C1CC(C2CCCCN2)CN2CCCCC12 (stereo not given) | 1.06 (inactive) |
| CC(C)C1=CC2=CCC3[C@](C)(CCC[C@]3(C)C(=O)O)C2CC1 (stereo not given in full) | 1.12 (inactive) |
| CNC1C(O[C@@H]2OC(CO)C(N)[C@H](O)C2O)OC2CC(N)[C@@H](OC3C(N)C[C@@H](N)C(O)[C@H]3O)OC2C1O (stereo not given in full) | 1.2 (inactive) |
| COc1cc(O)c2c(c1C)C(C(C)=O)COC2=O (stereo not given) | 0.88 (inactive) |
| O=C1CCC[C@@H](N2C(=S)OC[C@H]2c2ccccc2)C1 | 0.91 (inactive) |
| COc1cc(N)cc(OC)c1 | 0.94 (inactive) |
| COc1ccc(-c2oc3ccccc3c(=O)c2OC)cc1 | 0.92 (inactive) |
| COC(=O)C[C@@H]1C2(C)C(=O)C3CC4(OC3(O)C1(C)C)C1=CC(=O)O[C@@H](c3ccoc3)[C@]1(C)CCC42 (stereo not given in full) | 1.06 (inactive) |
| C=C1C(=O)OC(C(=O)O)C1(O)CCCCCCCCC (stereo not given) | 0.96 (inactive) |
| CC[C@@H]1OC(=O)c2c(OC)cc(=O)oc21 | 1.1 (inactive) |
| CC1CC2OC2/C=C/C(O)CC(=O)O1 (stereo not given) | 0.97 (inactive) |
| O=C(O)c1ccc(-c2ccccc2)cc1 | 0.96 (inactive) |
| C[C@@H]1Cc2cccc(O)c2C(=O)O1 | 1.03 (inactive) |
| O=C(O)c1cc(O)c2c(c1)[C@@H]([C@@H]1c3cc(C(=O)O)cc(O)c3C(=O)c3c(O[C@H]4O[C@H](CO)[C@@H](O)[C@H](O)[C@H]4O)cccc31)c1cccc(O[C@H]3O[C@H](CO)[C@@H](O)[C@H](O)[C@H]3O)c1C2=O | 0.83 (inactive) |
| CC1(C)C[C@]2(C)CC(=O)O[C@H]3OC(=O)[C@@H]4CC[C@@H]1[C@]342 | 0.92 (inactive) |
| CC(=O)[C@H]1CCC2C3C=CC4=CC(=O)CC[C@@]4(C)C3CC[C@@]21C (stereo not given in full) | 0.68 (inactive) |
| O=C1N=NC(=O)N1c1ccccc1 | 0.86 (inactive) |
| Oc1ccc2c(c1)OCC1(O)Cc3cc(O)c(O)cc3C21 (stereo not given) | 1.17 (inactive) |
| C[C@H]1C[C@H]2O[C@@H]2/C=C\C=C\C(=O)Cc2c(Cl)c(O)cc(O)c2C(=O)O1 | 0.97 (inactive) |
| C[C@]12CCc3occc3C1CC[C@@]13C[C@@H](CCC12)[C@@](O)(CO)C3 (stereo not given in full) | 1.12 (inactive) |

Same assay, conditions: imaging cell counts, measured here: epithelial PC-3E GFP cell survival, at 1 µM

| Compound | normalised cell number |
| --- | --- |
| Cc1oc(=O)c2c(O)cc(O)c(C)c2c1C | 1.11 |
| CO[C@H]1OC2COC(c3ccccc3)OC2[C@H](OCc2ccccc2)[C@@H]1OCc1ccccc1 (stereo not given in full) | 1.15 |
| O=C(Nc1ccccc1)Nc1ccc(CO)cc1 | 1.24 |
| C=C1C(=O)OC(C(=O)OC)C1CCCCCCCC(C)O (stereo not given) | 1.11 |
| O=C(O)C(O)C(O)C(O)C(O)C(=O)O (stereo not given) | 1.04 |
| CC(=O)OC1CC(C)OC(=O)CCC(O)CC1=O (stereo not given) | 0.98 |
| CC(C)CCCC(C)[C@H]1CCC2C3C=CC4=CC(=O)CC[C@]4(C)C3CC[C@@]21C (stereo not given in full) | 0.94 |
| N=c1ccn2c(n1)O[C@@H]1[C@@H](O)[C@H](CO)O[C@@H]12 | 0.27 |
| C[C@H]1C(=O)CCC2[C@]3(C)CC[C@@]4(C)C5CC(C)(C)CC[C@]5(C)CC[C@]4(C)C3CC[C@@]21C (stereo not given in full) | 1.06 |
| C[C@@H]1CC[C@@]2(OC1)O[C@H]1CC3C4CC[C@H]5C[C@@H](O)CC[C@]5(C)C4CC[C@]3(C)[C@H]1[C@@H]2C (stereo not given in full) | 1.17 |
| C=C1OC(=O)[C@]2([C@H](C)C=CC(=O)[C@H]2O)[C@H]1O | 1.08 |
| COc1c(O)cc2c(c1O)C(=O)O[C@@H](C)[C@@H]2O | 1.01 |
| C[C@@]1(N)CCCCCN(c2c(F)cc3c(=O)c(C(=O)O)cn(C4CC4)c3c2Cl)C1 | 0.97 |
| C=C[C@](C)(O)CC[C@@H]1[C@@]2(C)CCCC(C)(C)[C@@H]2CC[C@]1(C)O | 1.16 |
| CC(C)=C1CC[C@]2(C)[C@@H](O)CC[C@H]3[C@](C)(Cc4c[nH]c5ccccc45)[C@@H](C)CC[C@]132 | 1.09 |
| NC(=O)c1cc(F)c(F)cc1NC1CC1 | 1.02 |
| CC(CCOc1ccc(C(=O)O)cc1)C(=O)O (stereo not given) | 1.03 |
| COc1ccc2cc(C(C)=O)ccc2c1 | 0.99 |
| C[C@@H]1C(=O)NC(Cc2ccccc2)C(=O)N2CCCC[C@H]2C(=O)O[C@H]([C@@H](C)CCCC[C@@H](C)O)C[C@H]1O (stereo not given in full) | 1.03 |
| CO/N=C1/C[C@]2(C[C@@H]3C[C@@H](C/C=C(\C)C[C@@H](C)/C=C/C=C4\COC5[C@H](O)C(C)=C[C@@H](C(=O)O3)[C@]45O)O2)O[C@H](/C(C)=C/C(C)C)[C@H]1C (stereo not given in full) | 1 |

| Compound | normalised cell number |
| --- | --- |
| O=C(O)C1CC(C2CCCCN2)CN2CCCCC12 (stereo not given) | 0.95 |
| CC(C)C1=CC2=CCC3[C@](C)(CCC[C@]3(C)C(=O)O)C2CC1 (stereo not given in full) | 0.92 |
| CNC1C(O[C@@H]2OC(CO)C(N)[C@H](O)C2O)OC2CC(N)[C@@H](OC3C(N)C[C@@H](N)C(O)[C@H]3O)OC2C1O (stereo not given in full) | 0.92 |
| COc1cc(O)c2c(c1C)C(C(C)=O)COC2=O (stereo not given) | 0.32 |
| O=C1CCC[C@@H](N2C(=S)OC[C@H]2c2ccccc2)C1 | 1.1 |
| COc1cc(N)cc(OC)c1 | 0.97 |
| COc1ccc(-c2oc3ccccc3c(=O)c2OC)cc1 | 1.18 |
| COC(=O)C[C@@H]1C2(C)C(=O)C3CC4(OC3(O)C1(C)C)C1=CC(=O)O[C@@H](c3ccoc3)[C@]1(C)CCC42 (stereo not given in full) | 0.91 |
| C=C1C(=O)OC(C(=O)O)C1(O)CCCCCCCCC (stereo not given) | 1.02 |
| CC[C@@H]1OC(=O)c2c(OC)cc(=O)oc21 | 1.01 |
| CC1CC2OC2/C=C/C(O)CC(=O)O1 (stereo not given) | 1.06 |
| O=C(O)c1ccc(-c2ccccc2)cc1 | 1.01 |
| C[C@@H]1Cc2cccc(O)c2C(=O)O1 | 0.83 |
| O=C(O)c1cc(O)c2c(c1)[C@@H]([C@@H]1c3cc(C(=O)O)cc(O)c3C(=O)c3c(O[C@H]4O[C@H](CO)[C@@H](O)[C@H](O)[C@H]4O)cccc31)c1cccc(O[C@H]3O[C@H](CO)[C@@H](O)[C@H](O)[C@H]3O)c1C2=O | 1.02 |
| CC1(C)C[C@]2(C)CC(=O)O[C@H]3OC(=O)[C@@H]4CC[C@@H]1[C@]342 | 1.05 |
| CC(=O)[C@H]1CCC2C3C=CC4=CC(=O)CC[C@@]4(C)C3CC[C@@]21C (stereo not given in full) | 1.28 |
| O=C1N=NC(=O)N1c1ccccc1 | 1.19 |
| Oc1ccc2c(c1)OCC1(O)Cc3cc(O)c(O)cc3C21 (stereo not given) | 1.12 |
| C[C@H]1C[C@H]2O[C@@H]2/C=C\C=C\C(=O)Cc2c(Cl)c(O)cc(O)c2C(=O)O1 | 0.89 |
| C[C@]12CCc3occc3C1CC[C@@]13C[C@@H](CCC12)[C@@](O)(CO)C3 (stereo not given in full) | 0.94 |
